From PubChem BioAssay
Active and inactive are the calls of the source.

How the values were obtained:
[1] = optical density shifts of acrAB sulA E. coli – strain DRC41, OD650, 48 h, E. coli filamentation inducer project, primary screen (AID 1152); settings: higher = more signal, called active from +8 up or from −8 down;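 note: E. coli MC1000 strain DRC41 lacking acrAB efflux pump and sulA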
[2] = probe aLefty1 binding on compound microarray – biochemical, small-molecule microarray, 635/667 nm fluorescence, primary screen (AID 1153); settings: higher = more signal;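 note: score merges spot fluorescence with signal-to-noise ratio from the scanned slide images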
[3] = plasmodial surface anion channel blockers, osmotic lysis – cell-based, P. falciparum Indochina, OD700, 1 h, primary screen (AID 1154); settings: P. falciparum Indochina infected RBC osmotic lysis, higher = more signal, called active from +8 up or from −8 down
[4] = plasmodial surface anion channel blockers, osmotic lysis – cell-based, P. falciparum Indochina, OD700, 2 h, primary screen (AID 1155);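 note: lysis reports solute entry through the parasite surface anion channel PSAC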; settings: P. falciparum Indochina infected erythrocytes, higher = more signal, called active from +8 up or from −8 down
[5] = changes in parasitized red cell lysis, either direction – P. falciparum Indochina, OD700, 3 h, PSAC antagonist project, primary screen (AID 1156); settings: P. falciparum-infected erythrocytes, osmotic lysis, higher = more signal, called active from +8 up or from −8 down
[6] = plasmodial surface anion channel blockers, osmotic lysis – cell-based, P. falciparum Indochina, OD700, 18 h, primary screen (AID 1157); settings: P. falciparum Indochina infected erythrocytes, osmotic lysis OD700, 18 h; higher = more signal, called active from +8 up or from −8 down
[7] = S6 kinase pathway phospho-S6 level changes – cell-based, A549, cytoblot, luminescence, serum-stimulated, primary screen (AID 1158); settings: 5 h, higher = more signal;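 note: serum-stimulated A549 lung adenocarcinoma cells; signal is phosphorylated S6 detected by cytoblot immunostaining with HRP secondary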
[8] = molecular target: NADPH oxidase 2 (Homo sapiens) (UniProt P04839); experiment: compounds shifting NOX2 Amplex Red fluorescence – cell-based, HEK293-NOX2, PMA-stimulated, NOX inhibitor project, primary screen (AID 1159); settings: 45 min, higher = more signal, called active from +8 up or from −8 down; note: test concentration not given here
[9] = molecular target: NADPH oxidase 4 (Homo sapiens) (UniProt Q9NPH5); experiment: compounds shifting NOX4 Amplex Red fluorescence – cell-based, HEK293-NOX4, tetracycline-induced, NOX inhibitor project, primary screen (AID 1160); settings: HEK293-NOX4, Amplex Red H2O2 fluorescence, 45 min; higher = more signal, called active from +8 up or from −8 down
[10] = molecular target: NADPH oxidase 5 (Homo sapiens) (UniProt Q96PH1); experiment: compounds shifting NOX5 Amplex Red fluorescence – cell-based, HEK293-NOX5, NOX inhibitor project, primary screen (AID 1161); settings: HEK293-NOX5, ionomycin, 45 min, higher = more signal
[11] = compound effects on lung adenocarcinoma cell viability – A549, calcein-AM fluorescence, 48 h, basal, profiling panel (AID 1162); settings: higher = more signal; note: test concentration not given here
[12] = compound effects on differentiated 3T3-L1 adipocyte viability – cell-based, 3T3-L1 adipocytes, calcein-AM fluorescence, 48 h, basal, profiling panel (AID 1163); settings: 3T3-L1 adipocytes viability, higher = more signal; note: test concentration not given here
[13] = compound effects on hepatocellular carcinoma cell viability – HepG2, calcein-AM fluorescence, 48 h, basal, profiling panel (AID 1164); settings: higher = more signal; note: test concentration not given here
[14] = compound effects on multiple myeloma cell viability – MM1S, calcein-AM fluorescence, 48 h, basal, profiling panel (AID 1165); settings: higher = more signal;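 note: viability of MM1S multiple myeloma cells under basal unstimulated conditions; test concentration not given here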
[15] = calcein-AM signal in unstimulated myeloma cells – cell-based, calcein-AM fluorescence, 48 h, PK04 Diversity Set, profiling panel (AID 1166); settings: RPMI8226 myeloma viability, higher = more signal;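 note: cells grown under basal conditions without added stimulus; test concentration not given here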
[16] = JC-1 mitochondrial signal, unstimulated HepG2 cells – cell-based, JC-1 fluorescence, 24 h, 100 nL compound, profiling panel (AID 1167); settings: HepG2 mitochondrial potential, higher = more signal; note: test concentration not given here
[17] = JC-1 mitochondrial signal, unstimulated adipocytes – cell-based, JC-1 fluorescence, 3T3-L1 adipocytes, 24 h, 100 nL compound, profiling panel (AID 1168); settings: JC-1 mitochondrial fluorescence, higher = more signal, called active from +8 up or from −8 down; note: test concentration not given here
[18] = JC-1 mitochondrial signal, unstimulated myeloma cells – cell-based, JC-1 fluorescence, RPMI8226, 24 h, 100 nL compound, profiling panel (AID 1169); settings: JC-1 mitochondrial potential fluorescence, higher = more signal; note: test concentration not given here
[19] = JC-1 mitochondrial signal, unstimulated MM1S myeloma – cell-based, JC-1 fluorescence, 24 h, 100 nL compound, profiling panel (AID 1170); settings: MM1S mitochondrial potential, higher = more signal; note: test concentration not given here
[20] = resazurin metabolic signal in A549 cells – cell-based, resazurin fluorescence, 24 h, PK04 Diversity Set, profiling panel (AID 1171); settings: A549 viability, higher = more signal, called active from +8 up or from −8 down; note: test concentration not given here

NADPH oxidase 5 (Homo sapiens), sequence (Q96PH1 whole entry, looked up): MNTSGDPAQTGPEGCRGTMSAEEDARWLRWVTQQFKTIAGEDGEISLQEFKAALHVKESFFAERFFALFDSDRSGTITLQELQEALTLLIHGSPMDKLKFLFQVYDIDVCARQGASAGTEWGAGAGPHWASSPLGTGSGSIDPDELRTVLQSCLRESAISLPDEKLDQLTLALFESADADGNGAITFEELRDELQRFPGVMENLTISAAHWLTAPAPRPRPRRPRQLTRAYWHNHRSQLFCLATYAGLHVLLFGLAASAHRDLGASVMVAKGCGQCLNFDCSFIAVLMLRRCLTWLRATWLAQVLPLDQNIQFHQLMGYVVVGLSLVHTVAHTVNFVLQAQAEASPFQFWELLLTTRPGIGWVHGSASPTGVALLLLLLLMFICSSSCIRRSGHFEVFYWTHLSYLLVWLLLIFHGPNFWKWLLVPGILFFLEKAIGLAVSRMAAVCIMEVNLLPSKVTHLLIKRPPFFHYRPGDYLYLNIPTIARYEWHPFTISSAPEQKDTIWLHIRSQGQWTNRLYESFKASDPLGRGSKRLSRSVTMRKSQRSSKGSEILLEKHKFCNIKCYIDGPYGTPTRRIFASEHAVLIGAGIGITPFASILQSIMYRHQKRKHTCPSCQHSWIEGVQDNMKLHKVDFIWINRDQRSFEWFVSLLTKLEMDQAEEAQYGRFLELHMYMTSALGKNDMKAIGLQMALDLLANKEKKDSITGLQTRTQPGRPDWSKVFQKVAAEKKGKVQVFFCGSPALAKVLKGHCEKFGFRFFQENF
NADPH oxidase 4 (Homo sapiens), sequence (Q9NPH5 whole entry, looked up): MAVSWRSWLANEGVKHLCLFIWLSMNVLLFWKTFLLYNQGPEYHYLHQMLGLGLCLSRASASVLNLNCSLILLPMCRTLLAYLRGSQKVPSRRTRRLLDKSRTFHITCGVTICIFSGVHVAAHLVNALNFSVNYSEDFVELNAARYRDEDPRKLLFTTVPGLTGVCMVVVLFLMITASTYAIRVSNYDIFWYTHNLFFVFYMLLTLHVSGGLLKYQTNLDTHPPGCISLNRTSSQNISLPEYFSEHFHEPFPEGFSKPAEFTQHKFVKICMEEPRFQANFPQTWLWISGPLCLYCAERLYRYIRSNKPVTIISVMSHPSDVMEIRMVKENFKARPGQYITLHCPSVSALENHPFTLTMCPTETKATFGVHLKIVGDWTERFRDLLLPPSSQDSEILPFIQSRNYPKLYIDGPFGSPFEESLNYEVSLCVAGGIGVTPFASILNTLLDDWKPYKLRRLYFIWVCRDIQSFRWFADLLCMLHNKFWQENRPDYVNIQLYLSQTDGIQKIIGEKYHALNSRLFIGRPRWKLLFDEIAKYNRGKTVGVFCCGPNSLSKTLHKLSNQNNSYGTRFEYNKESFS
NADPH oxidase 2 (Homo sapiens), sequence (P04839 whole entry, looked up): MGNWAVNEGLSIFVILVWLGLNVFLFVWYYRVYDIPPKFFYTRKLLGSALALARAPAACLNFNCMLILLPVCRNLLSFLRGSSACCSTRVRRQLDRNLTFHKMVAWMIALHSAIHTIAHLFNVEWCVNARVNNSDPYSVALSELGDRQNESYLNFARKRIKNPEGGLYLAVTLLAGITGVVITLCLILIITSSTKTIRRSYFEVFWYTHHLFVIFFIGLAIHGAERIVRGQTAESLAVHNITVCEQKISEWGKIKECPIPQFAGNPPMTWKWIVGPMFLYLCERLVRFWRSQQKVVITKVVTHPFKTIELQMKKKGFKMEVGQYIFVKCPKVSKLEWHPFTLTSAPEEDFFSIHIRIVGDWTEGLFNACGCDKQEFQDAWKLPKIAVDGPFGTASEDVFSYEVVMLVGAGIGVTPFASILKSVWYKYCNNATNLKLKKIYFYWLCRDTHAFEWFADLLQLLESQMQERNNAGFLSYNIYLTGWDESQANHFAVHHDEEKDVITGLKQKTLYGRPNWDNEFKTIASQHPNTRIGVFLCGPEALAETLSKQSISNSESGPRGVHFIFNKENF

SMILES | z-score [1] | composite z-score [2] | z-score [3] | z-score [4] | z-score [5] | z-score [6] | z-score [7] | z-score [8] | z-score [9] | z-score [10] | z-score [11] | z-score [12] | z-score [13] | z-score [14] | z-score [15] | z-score [16] | z-score [17] | z-score [18] | z-score [19] | z-score [20]
C=CC[C@]1(C(=O)N(C)C)N=C(c2ccc(OCCCO)cc2)O[C@H]1c1ccccc1N=[N+]=[N-] | 0.355 (inactive) | 0.313 | 30.8 (active) | 28.4 (active) | 2.88 (inactive) | 7.33 (inactive) | -0.219 | -1.06 (inactive) | 1.52 (inactive) | 0.668 | -0.363 | -0.768 | -0.2 | -0.995 | -1.85 | -0.358 | 0.0159 (inactive) | -0.886 | -1.23 | -0.302 (inactive)
C=CCN1C(=O)[C@@]2(O[C@@H](CCO)[C@H]([Si](C)(C)c3ccc(OC)cc3)[C@H]2C)c2cc(N3C(=O)c4ccccc4Oc4ccccc43)ccc21 | 1.88 (inactive) | -0.147 | 24.4 (active) | 8.39 (active) | 0.332 (inactive) | 2.07 (inactive) | 0.502 | -0.946 (inactive) | 0.757 (inactive) | -0.54 | -3.02 | -0.428 | -4.76 | -2.94 | -4.12 | -2.97 | 1.07 (inactive) | -1.1 | -2.33 | -4.55 (inactive)
COc1ccc([Si](C)(C)[C@H]2[C@H](CCn3cc(CCO)nn3)O[C@@]3(C(=O)N(Cc4ccc(N5C(=O)c6cccc7cccc5c67)cc4)c4ccccc43)[C@@H]2C)cc1 | 1.91 (inactive) | 0.108 | 4.64 (inactive) | 0.882 (inactive) | 0.134 (inactive) | -0.627 (inactive) | 1.64 | -0.985 (inactive) | 1.82 (inactive) | 1.44 | -1.61 | 1.36 | -4.11 | -2.56 | -4.29 | -0.0483 | -0.712 (inactive) | -1.09 | -2.18 | -2.57 (inactive)
C=C(C(=O)CC[C@H](OC(C)=O)c1cccc(OCCO)c1)C(C)C | 0.667 (inactive) | -0.283 | 2.12 (inactive) | -1.94 (inactive) | 1.7 (inactive) | -1.7 (inactive) | 0.617 | -1.48 (inactive) | -0.481 (inactive) | -1.61 | -0.271 | 0.8 | -0.979 | -0.624 | -0.814 | -1.1 | 0.113 (inactive) | -0.427 | 0.89 | -0.62 (inactive)
COCCCNC(=O)[C@]1(Cc2ccccc2CN=[N+]=[N-])N=C(c2ccc(OCCCO)cc2)O[C@@H]1c1ccccc1 | 0.65 (inactive) | -0.184 | 26.2 (active) | 15.5 (active) | 1.28 (inactive) | 0.178 (inactive) | 1.64 | -1.94 (inactive) | -0.52 (inactive) | -1.46 | -1.36 | 0.503 | -0.79 | -2.62 | -4.24 | -0.194 | 0.48 (inactive) | -1.15 | -1.11 | 0.28 (inactive)
NC(=O)N1C(=O)C2C(C1=O)C1C=C(c3ccc(CO)cc3)C2C(C2CC2)N1Cc1sc2ccccc2c1Cl (stereo not given) | 0.421 (inactive) | 0.317 | 17.8 (active) | 3.88 (inactive) | 0.777 (inactive) | 1.39 (inactive) | -0.436 | 2.51 (inactive) | -0.148 (inactive) | -0.568 | 0.965 | 0.21 | 0.197 | -3.27 | -3.61 | 0.159 | 0.189 (inactive) | -0.65 | -0.311 | -0.207 (inactive)
NC(N)=NCc1cn(CCc2c[nH]c3ccccc23)nn1 | -0.75 (inactive) | -0.151 | 0.488 (inactive) | 0.078 (inactive) | 0.0119 (inactive) | 0.114 (inactive) | -0.583 | -0.00385 (inactive) | 0.0455 (inactive) | -3.95 | -0.609 | -0.596 | -0.173 | -0.613 | -0.286 | -1.09 | -1.04 (inactive) | -0.588 | -0.77 | -0.975 (inactive)
O=C1O[C@@H](c2ccccc2)[C@@H](c2ccccc2)N2[C@@H](c3ccc(O)cc3)[C@]3(C(=O)Nc4ccc(C#CC5=CCCCC5)cc43)[C@@H](C(=O)N3CCN(c4ncccn4)CC3)[C@H]12 | 1.29 (inactive) | 0.257 | 0.445 (inactive) | 0.35 (inactive) | -4.76 (inactive) | 0.614 (inactive) | 0.401 | 0.532 (inactive) | 0.278 (inactive) | 0.904 | -1.9 | 0.0112 | -1.25 | -1.2 | -2.78 | -0.703 | 0.701 (inactive) | -0.588 | -0.877 | 0.785 (inactive)
CCOC(=O)C[C@H]1[C@H](OC(=O)c2ccc(-c3ccccc3)cc2)[C@@H](NC(=O)c2ccc3ccccc3n2)c2cc(OCCCO)ccc2N1C(=O)c1ccccc1 | -0.715 (inactive) | 0.0367 | 0.18 (inactive) | -0.168 (inactive) | -0.571 (inactive) | 0.261 (inactive) | 0.893 | -0.59 (inactive) | -1.72 (inactive) | -1.04 | -1.05 | 0.312 | -0.677 | 0.23 | -0.248 | 1.35 | -0.248 (inactive) | 0.224 | 0.0802 | 0.0216 (inactive)
Cc1ccc(S[C@]2(C(=O)NCCN3CCOCC3)CC(=O)N(Cc3ccccc3C(F)(F)F)[C@@H]2c2ccc(CO)cc2I)cc1 | 0.0143 (inactive) | 0.114 | 4.93 (inactive) | 0.636 (inactive) | 2.03 (inactive) | 0.278 (inactive) | 0.155 | 2.82 (inactive) | -0.659 (inactive) | 1.61 | -0.209 | -0.292 | -0.695 | -2.85 | -2.15 | -0.178 | -1.03 (inactive) | -0.793 | -2.36 | 0.683 (inactive)
NCCCCCCNC(=O)[C@@H]1C[C@@H]2C(=O)N3CCC[C@H]3C(=O)N2[C@@H]1c1ccc(O)cc1 | -1.12 (inactive) | -0.508 | 1.67 (inactive) | 0.026 (inactive) | -0.653 (inactive) | 0.105 (inactive) | -0.164 | 0.162 (inactive) | 0.116 (inactive) | -0.515 | -0.428 | 0.548 | 0.442 | -0.0269 | -0.292 | -0.0719 | -0.202 (inactive) | 0.0552 | 0.0553 | -0.578 (inactive)
C[C@H]1C2=C3C(CC[C@H]4C(OCc5ccc(F)cc5C(F)(F)F)OC[C@](C)([C@@H]34)N(C(=O)OC(C)(C)C)C2)C2COC(=O)OCC21 (stereo not given in full) | -2.42 (inactive) | 0.739 | 2.68 (inactive) | 0.368 (inactive) | 1.19 (inactive) | 1.11 (inactive) | -0.139 | -0.0545 (inactive) | -2.17 (inactive) | -1.09 | -1.17 | 0.338 | -0.659 | -2.6 | -3.96 | -0.255 | -1.06 (inactive) | -0.325 | -0.183 | 0.117 (inactive)
COc1ccc([Si](C)(C)[C@H]2[C@H](CCO)O[C@@]3(C(=O)N(Cc4cccc(N5CCCCC5=O)c4)c4ccccc43)[C@@H]2C)cc1 | -0.205 (inactive) | 0.102 | 5.16 (inactive) | 1.94 (inactive) | 0.558 (inactive) | 1.38 (inactive) | 0.781 | -5.46 (inactive) | -1.46 (inactive) | 0.189 | -1.38 | -0.865 | -4.36 | -2.73 | -4.35 | -1.59 | 0.0395 (inactive) | -1.1 | -2.09 | -2.95 (inactive)
COc1ccc(NN2C(C(O)c3ccco3)C=CC3C(=O)N(C4CCCCC4)C(=O)C32)cc1 (stereo not given) | -0.636 (inactive) | 0.364 | 2.54 (inactive) | 0.143 (inactive) | 0.546 (inactive) | 0.0933 (inactive) | -0.686 | -0.19 (inactive) | -0.842 (inactive) | -1.1 | -0.181 | -0.637 | 1.37 | 0.739 | -0.023 | 0.526 | -1.23 (inactive) | 0.23 | -1.23 | 0.405 (inactive)
CCOC(=O)C[C@H]1[C@H](OC(=O)c2ccc(-c3ccccc3)cc2)[C@@H](NC(=O)c2ccc3ccccc3c2)c2cc(OCCCO)ccc2N1C(=O)c1ccc2ccccc2n1 | -0.572 (inactive) | 0.302 | 4.55 (inactive) | 0.568 (inactive) | -0.559 (inactive) | 0.159 (inactive) | 0.762 | -1.35 (inactive) | 0.928 (inactive) | 0.0885 | 0.245 | 0.543 | -0.573 | 0.477 | -1.06 | 1.33 | 1.26 (inactive) | 0.729 | 0.164 | 0.094 (inactive)
C=CCN1C(=O)[C@]2(CC=C)N=C(c3ccc(OCCCO)cc3)O[C@@H]2c2ccccc21 | 0.987 (inactive) | 0.544 | 33.2 (active) | 34.2 (active) | 2.64 (inactive) | 10.6 (active) | -0.112 | -1.13 (inactive) | 1.08 (inactive) | 1.09 | -1.23 | 0.931 | -1.82 | -3.48 | -3.86 | -1.12 | 2.63 (inactive) | -1.16 | -2.38 | -1.95 (inactive)
